Among the test systems are DU-145 prostate; MALME-3M melanoma; MDA-MB-231 breast; RXF 393 renal; SF-268 CNS; SF-295 CNS; SF-539 CNS; UACC-257 melanoma; M14 melanoma; K-562 leukemia.
What all share (experiment): NCI-60 one-dose screen, 48 h (100 = growth as untreated, 0 = no growth, -100 = all killed)
Conditions in all cases: 10 µM

The structures appear in SMILES notation. This is part of a sample that, as a whole, favours compounds with a hit. Of some 83,000 tested, about 20% had one in any assay.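 Growth was measured after 48 h exposure to one concentration of compound in 96-well plates. Values under 10 count as active.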 Values without a mark were called inactive. The source made the active and inactive calls.

Take `CC1/C=C/C=C/C=C/C=C/C=C/C=C/C=C/C(O[C@@H]2O[C@H](C)[C@H](O)[C@@H](O)[C@@H]2N)CC(O)C(C(=O)O)C(O)CC(=O)CC(O)CC(O)CC(O)CC(=O)CCCC(=O)CC(=O)OC1C(C)CC(C)C(O)CC(=O)c1ccc(N)cc1` (some centres undefined): the growth is -98.7% (active) in the test on DU-145 prostate; -92.5% (active) in the test on MALME-3M melanoma; -94.8% (active) with MDA-MB-231 breast; -90.9% (active) in the test on RXF 393 renal; -95.8% (active) in the test with SF-268 CNS; -95.3% (active) with SF-295 CNS. Moreover, the growth in the test on SF-539 CNS was -71.4% (active); in the test on UACC-257 melanoma it was -99.7% (active); in the test with M14 melanoma it was -88.7% (active).

For the molecule `CC(=O)O[C@@]12CO[C@@H]1C[C@H](O)[C@@]1(C)C(=O)[C@H](O)C3=C(C)[C@@H](OC(=O)[C@H](O)[C@@H](NC(=O)OC(C)(C)C)c4ccccc4)C[C@@](O)([C@@H](OC(=O)c4ccccc4)C12)C3(C)C` (some centres undefined), the growth with DU-145 prostate was -10.4% (active); with MALME-3M melanoma, 76.5%; in the test on MDA-MB-231 breast, 45.5%; in the test with RXF 393 renal, 23.7%; with SF-268 CNS, 51.8%; in the test with SF-295 CNS, -23% (active). Further, the growth in the test on SF-539 CNS is 23%; in the test with UACC-257 melanoma it was 74%; in the test on M14 melanoma, 36%.

For the molecule `CNC(=O)c1c(I)c(NC(C)=O)c(I)c(C(=O)O)c1I`, the growth in the test with DU-145 prostate was 113%; in the test with MALME-3M melanoma, 112%; in the test with MDA-MB-231 breast, 95.5%; in the test with RXF 393 renal, 115%; in the test on SF-268 CNS it was 108%; in the test on SF-295 CNS, 119%. Also, the growth is 109% in the test on SF-539 CNS and 114% with UACC-257 melanoma.

On to `CC(C)[N+]1(C)C2CC[C@@H]1CC(OC(=O)C(CO)c1ccccc1)C2` (some centres undefined), for which the growth in the test with DU-145 prostate is 117%; in the test on MALME-3M melanoma, 103%; with MDA-MB-231 breast, 98.8%; with RXF 393 renal, 120%; with UACC-257 melanoma it was 96.9%; in the test on M14 melanoma, 110%.

Turning to `CN(C)c1ccc(/C=N/NC(=O)c2ccccc2Nc2cccc(C(F)(F)F)c2)cc1`, the growth with K-562 leukemia was 77.8%; with MDA-MB-231 breast it was 70.9%; in the test with SF-268 CNS it was 93.7%; with SF-295 CNS, 111%; with SF-539 CNS it was 105%; in the test with UACC-257 melanoma, 101%. Moreover, in the test with M14 melanoma, the growth was 105%.

As for `O=C(N/N=C/c1ccc([N+](=O)[O-])cc1)c1ccccc1Nc1cccc(C(F)(F)F)c1`, the growth with K-562 leukemia is 107%; in the test with MDA-MB-231 breast, 80.5%; in the test on SF-268 CNS, 98.4%; in the test with SF-295 CNS it was 105%; with SF-539 CNS, 60.7%; in the test on UACC-257 melanoma, 95.5%. Besides, the growth in the test with M14 melanoma is 86.4%.

On to `CC(C)C1=C(O)C2=C(C(=O)C1=O)[C@@]1(C)CCCC(C)(C)[C@@H]1CC2`, for which the growth in the test with DU-145 prostate is 81.6%; in the test on MDA-MB-231 breast, 103%; with RXF 393 renal, 84.3%; in the test with SF-268 CNS, 63.4%; with SF-295 CNS it was 43.3%; in the test on SF-539 CNS, 90%. Besides, the growth is 78.7% in the test on UACC-257 melanoma and 80.7% in the test with M14 melanoma.

Consider `COc1ccc2c(c1)CC=C1[C@@H]2CC[C@]2(C)C(=O)/C(=N/O)C[C@@H]12`, for which the growth was 96.6% in the test on DU-145 prostate; 86.9% in the test on MDA-MB-231 breast; 64% in the test on RXF 393 renal; 76.4% with SF-268 CNS; 74.9% in the test with SF-295 CNS; 98.7% in the test with SF-539 CNS. The growth with UACC-257 melanoma was 118%; in the test with M14 melanoma, 94.3%.

On to `Nc1nc(N)c(N)c(Nc2ccc(CCO)cc2)n1`, for which the growth in the test with DU-145 prostate is 102%; in the test with MDA-MB-231 breast it was 95.3%; with RXF 393 renal, 109%; in the test on SF-268 CNS, 103%; with SF-295 CNS it was 105%; with SF-539 CNS, 111%. Further, the growth was 103% with UACC-257 melanoma and 97.2% in the test on M14 melanoma.

As for `Cc1cc(C(C#N)c2ccc(Cl)cc2)c(Cl)cc1NC(=O)c1cc(I)cc(I)c1O` (centres undefined), the growth was 72.7% in the test with DU-145 prostate; 58.1% in the test with MALME-3M melanoma; 46.6% in the test with MDA-MB-231 breast; 48.9% with RXF 393 renal; 33.7% in the test with SF-268 CNS; -20.9% (active) in the test with SF-295 CNS. Besides, the growth in the test with SF-539 CNS is 31.5%; in the test with UACC-257 melanoma it was 71.3%; in the test with M14 melanoma, 32.3%.

As to `Cc1cc(Cl)ccc1Nc1nc(C(F)(F)F)ccc1C(=O)N/N=C/c1c(Cl)cccc1Cl`, the growth is 7.36% (active) with K-562 leukemia; -17.2% (active) with MDA-MB-231 breast; 12.8% in the test on SF-268 CNS; -37.7% (active) in the test on SF-295 CNS; 5.69% (active) with SF-539 CNS; 13.1% in the test with UACC-257 melanoma. Further, in the test with M14 melanoma, the growth was 7.93% (active).

`COc1ccccc1/C=N\N/C(N)=N\N=C\c1ccccc1OC`: the growth in the test on K-562 leukemia was 2.34% (active); in the test on MDA-MB-231 breast it was 21.7%; in the test on SF-268 CNS, 41.4%; with SF-295 CNS, 5.03% (active); with SF-539 CNS, -35.5% (active); in the test with UACC-257 melanoma, 46.3%. Moreover, the growth in the test on M14 melanoma was -3.67% (active).

On to `c1ccc(/C(=N\Nc2ccc3ccccc3n2)c2ccccn2)cc1`, for which the growth with K-562 leukemia was 8.58% (active); in the test on MDA-MB-231 breast, 29.8%; in the test on SF-268 CNS, 19.6%; in the test on SF-295 CNS, -15.8% (active); in the test with SF-539 CNS it was -12.4% (active); in the test with UACC-257 melanoma, 16%. In addition, the growth with M14 melanoma was -41.8% (active).

For the molecule `Nc1c(Br)cc(Br)c2c1[nH]c(=O)c1ccccc12`, the growth in the test on K-562 leukemia is 78.4%; with MALME-3M melanoma it was 47.8%; in the test on MDA-MB-231 breast it was 54.8%; with RXF 393 renal, 26.2%; with SF-268 CNS it was 76.9%; with SF-295 CNS it was 73.1%. The figures for the growth in the test on SF-539 CNS, in the test on UACC-257 melanoma and in the test with M14 melanoma were 83.7%, 87.9% and 100%, respectively.

The values are drawn from PubChem BioAssay (NCI).
